# PubChem BioAssay (NCATS)
# Records with an inconclusive call do not appear. A call without a number means that no potency is given here. Unmarked numbers belong to inactive results. Active and inactive are the calls of the source. The call rests on the fitted dose curve; in most records, active means well fitted curve in the direction sought with a large enough effect; inconclusive means small, poorly fitted or top-dose-only effect, or another doubt; inactive means no such curve, though single readings can be large; an effect the other way counts as inactive or inconclusive.
# Tests used:
# KB-3-1 = test: Cytotoxic Profiling of Annotated Libraries Using Quantitative High-Throughput Screening (AID 1296008); details: Five cell lines viability, CellTiter-Glo ATP luminescence, 48-72 h; max response: active compounds read low; further: nearly all actives have a fitted effect of over 60% in size; further: potency means the concentration at half of the fitted maximal effect
# Procedure, shortened: (§1)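 Compounds were pin-transferred onto cells and incubated 48 or 72 hr at 37 degree Celsius, 95% humidity. CellTiter-Glo was added, plates sat 10 min at room temperature, then ATP-coupled luminescence was imaged as the viability read-out.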
# NIH3T3 [1] = test: as above; details: Five cell lines viability, CellTiter-Glo ATP luminescence, 48-72 h; max response: active compounds read low
# Procedure, shortened: as §1
# CAOV3 = test: Primary qHTS to identify gynecologic anti-cancer compounds using libraries of approved drugs and bioactive compounds (AID 1345084); details: Gynecologic cancer cell panel viability, ATPlite luminescence, 48 h; series mostly up to 57.5 µM; further: nearly all actives have a fitted effect of over 55% in size; further: potency means the concentration at half of the fitted maximal effect
# Procedure, shortened: (§2)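 Cells, 1,000 per well, plated 16 h, then exposed 48 h at 37 C to compounds. Viability by ATPlite luminescence after 15 min at room temperature.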
# HaCat [2] = test: Cytotoxic Profiling of Annotated Libraries Using Quantitative High-Throughput Screening (AID 1296008); details: Five cell lines viability, CellTiter-Glo ATP luminescence, 48-72 h; max response: active compounds read low; further: nearly all actives have a fitted effect of over 60% in size; further: potency means the concentration at half of the fitted maximal effect
# Procedure, shortened: as §1
# C33A = test: Primary qHTS to identify gynecologic anti-cancer compounds using libraries of approved drugs and bioactive compounds (AID 1345084); details: Gynecologic cancer cell panel viability, ATPlite luminescence, 48 h; series mostly up to 57.5 µM; further: nearly all actives have a fitted effect of over 55% in size; further: potency means the concentration at half of the fitted maximal effect
# Procedure, shortened: as §2
# CASKI = test: as above; details: Gynecologic cancer cell panel viability, ATPlite luminescence, 48 h; series mostly up to 57.5 µM
# Procedure, shortened: as §2
# Es-2 = test: as above; details: Gynecologic cancer cell panel viability, ATPlite luminescence, 48 h; series mostly up to 57.5 µM
# Procedure, shortened: as §2
# HeLa = test: as above; details: Gynecologic cancer cell panel viability, ATPlite luminescence, 48 h; series mostly up to 57.5 µM
# Procedure, shortened: as §2
# JEG-3 = test: as above; details: Gynecologic cancer cell panel viability, ATPlite luminescence, 48 h; series mostly up to 57.5 µM
# Procedure, shortened: as §2
# Hek293T = test: as above; details: Gynecologic cancer cell panel viability, ATPlite luminescence, 48 h, control line for the selectivity index; series mostly up to 57.5 µM
# Procedure, shortened: as §2
# HACAT [3] = test: qHTS assay to identify novel small-molecules to repurpose for Merkel cell carcinoma treatment (AID 1296009); details: MCC and control cell lines, CellTiter-Glo viability, 72 h; series mostly up to 44.8 µM; further: nearly all actives have a fitted effect of over 60% in size
# Procedure, shortened: (§3)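 qHTS format: cells treated with library compounds in DMSO across 8 (NPC) or 11 (MIPE) concentrations. Readout after 72 hr at 37 degree celsius was CellTiter-Glo luminescence.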
# NIH3T3 [4] = test: as above; details: MCC and control cell lines, CellTiter-Glo viability, 72 h; at 44.8 µM (top of the series) unless noted
# Procedure, shortened: as §3
structure (smiles),measurement,setting,value
Cc1cc(-c2cc(O)ccc2Cl)cc2nnc(Nc3ccc(OCCN4CCCC4)cc3)nc12,Potency,KB-3-1,4.61 µM (active)
same,Potency,NIH3T3 [1],11.6 µM (active)
same,Potency,CAOV3,11.2 µM (active)
CCN1CCN(Cc2ccc(NC(=O)c3ccc(C)c(/C=C/c4cnc5[nH]ccc5c4OC)c3)cc2C(F)(F)F)CC1,Potency,HaCat [2],5.8 µM (active)
same,Potency,KB-3-1,18.4 µM (active)
same,Potency,NIH3T3 [1],5.17 µM (active)
same,Potency,C33A,14.1 µM (active)
same,Potency,CASKI,12.6 µM (active)
same,Potency,Es-2,10 µM (active)
same,Potency,HeLa,15.8 µM (active)
same,Potency,JEG-3,inactive
CN(CCc1ccc(Nc2ncc(-c3cccnc3)s2)cc1)Cc1ccccc1,max response,HaCat [2],-1.85%
same,max response,KB-3-1,-12.1%
same,Potency,C33A,inactive
same,Potency,CAOV3,inactive
same,Potency,CASKI,inactive
same,Potency,Es-2,inactive
same,Potency,HeLa,inactive
same,Potency,Hek293T,inactive
same,Potency,JEG-3,inactive
O=C1OCc2cc3cccc(O[C@@H]4O[C@H](CO)[C@@H](O)[C@H](O)[C@H]4O)c3c(O)c21,outcome,KB-3-1,inactive
same,max response,NIH3T3 [1],0.153%
same,Potency,C33A,inactive
same,Potency,CAOV3,inactive
same,Potency,CASKI,inactive
same,Potency,Es-2,inactive
same,Potency,HeLa,inactive
same,Potency,Hek293T,inactive
same,Potency,JEG-3,inactive
CN(C)C(=O)NC1CCC(CCN2CCN(c3cccc(Cl)c3Cl)CC2)CC1 (centres undefined),outcome,HaCat [2],inactive
same,max response,KB-3-1,-7.32%
same,max response,NIH3T3 [1],-6.34%
same,outcome,HACAT [3],inactive [at 9.27 µM]
same,"activity change, negative = cytotoxicity",C33A,1.34% [at 11.6 µM]
same,"activity change, negative = cytotoxicity",CASKI,13.5% [at 11.6 µM]
same,"activity change, negative = cytotoxicity",Es-2,5.23% [at 11.6 µM]
same,"activity change, negative = cytotoxicity",HeLa,-0.835% [at 11.6 µM]
same,"activity change, negative = cytotoxicity",Hek293T,12% [at 11.6 µM]
same,"activity change, negative = cytotoxicity",JEG-3,8.74% [at 11.6 µM]
C[C@H]1O[C@@H](O[C@H]2CC[C@@]3(C)C(CC[C@]4(C)C3CC=C3C5CC(C)(C)CC[C@]5(C(=O)O)CC[C@]34C(=O)O)C2(C)C)[C@H](O)[C@@H](O)[C@@H]1O (some centres undefined),max response,HaCat [2],-21.6%
same,max response,KB-3-1,4.81%
same,max response,NIH3T3 [1],3.7%
same,Potency,C33A,inactive
same,Potency,CAOV3,inactive
same,Potency,CASKI,inactive
same,Potency,Es-2,inactive
same,Potency,HeLa,inactive
same,Potency,Hek293T,inactive
same,Potency,JEG-3,inactive
C[C@@H]1O[C@@H](O[C@H]2[C@H](OC(=O)[C@]34CCC(C)(C)C[C@H]3C3=CCC5[C@@]6(C)C[C@H](O)[C@H](O[C@@H]7O[C@H](CO)[C@@H](O)[C@H](O)[C@H]7O)[C@@](C)(CO)C6[C@H](O)C[C@@]5(C)[C@]3(C)CC4)OC[C@H](O)[C@@H]2O)[C@H](O)[C@H](O)[C@H]1O[C@@H]1OC[C@@H](O)[C@H](O[C@@H]2OC[C@](O)(CO)[C@H]2O)[C@H]1O (some centres undefined),max response,HaCat [2],-1.17%
same,max response,KB-3-1,3.08%
same,outcome,NIH3T3 [1],inactive
same,outcome,NIH3T3 [4],inactive [at 9.27 µM]
same,"activity change, negative = cytotoxicity",C33A,7.14% [at 6.55 µM]
same,"activity change, negative = cytotoxicity",CASKI,15.5% [at 6.55 µM]
same,"activity change, negative = cytotoxicity",Es-2,6.38% [at 6.55 µM]
same,"activity change, negative = cytotoxicity",HeLa,4.34% [at 6.55 µM]
same,"activity change, negative = cytotoxicity",Hek293T,3.42% [at 6.55 µM]
same,"activity change, negative = cytotoxicity",JEG-3,3.02% [at 6.55 µM]
Cc1cc(OCc2nc(-c3ccccc3Cl)cs2)ccc1OCC(=O)O,outcome,HaCat [2],inactive
same,outcome,KB-3-1,inactive
same,max response,NIH3T3 [1],4.72%
same,Potency,HACAT [3],inactive
same,Potency,C33A,inactive
same,Potency,CASKI,inactive
same,Potency,Es-2,inactive
same,Potency,HeLa,inactive
same,Potency,Hek293T,inactive
same,Potency,JEG-3,inactive
OCC(CO[C@@H]1O[C@H](CO)[C@@H](O)[C@H](O)[C@H]1O)c1ccc2c(c1)OCO2 (some centres undefined),max response,HaCat [2],1.18%
same,max response,KB-3-1,-7.72%
same,max response,NIH3T3 [1],-0.622%
same,Potency,C33A,inactive
same,Potency,CAOV3,inactive
same,Potency,CASKI,inactive
same,Potency,Es-2,inactive
same,Potency,HeLa,inactive
same,Potency,Hek293T,inactive
same,Potency,JEG-3,inactive
